Screens as filed in PubChem.
A selection: hits, their analogues and other compounds. The true share with any hit is near 3.1%.
IL-2 act = qHTS of IL-2 Activators; IL-2 activation reporter assay, cell-based qHTS; stimulated with anti-CD3/CD4/CD28 beads; in transgenic mouse T cells; activation, % (series mostly up to about 46 µM); actives 0.065% (n = 360,000); AID 652025, 2013; in the data active means activation above about 50%; inconclusive means mostly about 30% to 49%; further: 0% is about no effect
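Screening format: compound pinned onto unstimulated transgenic mouse T cells, 60 min incubation, then anti-CD3/anti-CD4/anti-CD28 bead stimulation for 18 hours at 37 degrees C, followed by EGFP and DsRed detection.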
Nrf2 activator = qHTS of Nrf2 Activators; AREc32 ARE-luciferase reporter (MCF7-derived line), luminescence, 24 h; Potency, µM (titrated, usually from 46.1 µM), without a hit: at the top dose activation, actives largely listed as activators; actives 0.31% (n = 410,000); further: potency means the concentration at half of the fitted maximal effect; % of control where 0% means no effect; nearly all actives have a fitted effect of over 65% in size
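ARE activation measured as luciferase luminescence (Steady-Glo, 30 min RT) in AREc32_Fluc cells after 24 hr compound exposure at 37 deg C, 5% CO2; cells seeded overnight at 1000/well in OPTI-MEM, 5% FBS.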
ELG1 repair inh = qHTS screen for small molecules that inhibit ELG1-dependent DNA repair in human embryonic kidney (HEK293T) cells expressing luciferase-tagged ELG1. Potency, µM (series often up to 46.1 µM), for the others: at the top dose activity change, negative = inhibition, most hits filed as inhibitors. HEK293T ELG1-luciferase reporter, luminescence, 16 h; DNA damage induced by 5-fluorouridine. actives 2.3% (n = 330,000); further: potency means the concentration at half of the fitted maximal effect; on the % scale 0 is the no-effect control and ±100 the full control effect; nearly all actives have a fitted effect of over 55% in size
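Step one: seed 2,000 cells per well. Step two: pin-transfer compound or DMSO alongside 5-fluorouridine. Step three: incubate 16 hr, 37 °C, 5% CO2. Step four: add ONE-Glo, wait 30 min, read luminescence.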
BRCA1 expr act = qHTS Assay to Identify Small Molecule Activators of BRCA1 Expression. MCF7-BRCA1-FFLuc reporter, luminescence, 48 h; response scale: scaled: vehicle 0%, 10 µM genistein 100%. Potency, µM (titrated, usually from 46.1 µM), inactives show at the top dose activation, actives largely listed as activators. actives 1.1% (n = 380,000). AID 624202, 2012; further: potency means the concentration at half of the fitted maximal effect; nearly all actives have a fitted effect of over 80% in size
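MCF7-BRCA1-FFLuc cells, 2000/well in phenol-red-free MEM, attached 2 h then treated 48 h at 37 C. Luciferase luminescence read 15 min after reagent; normalized to genistein maximum activation (10microM) and DMSO, concentration-response fitted.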
Active calls of the source: *; ? = inconclusive; . = not tested or not shown. Unless noted, the call rests on the fitted dose curve; in most records, active means well fitted curve in the direction sought with a large enough effect; inconclusive means small, poorly fitted or top-dose-only effect, or another doubt; inactive means no such curve, though single readings can be large; an effect the other way counts as inactive or inconclusive.

SMILES | IL-2 act | Nrf2 activator | ELG1 repair inh | BRCA1 expr act
CCOc1ccc(-c2cc(C)[n+](CCN3CCOCC3)c(-c3ccc(OCC)cc3)c2)cc1 | 0.9 | 0.0% | 16.4µM* | -45.3%
COc1ccc(C(C)=O)cc1CC(C(=O)c1ccc(Br)cc1)N(C)C (stereo not given) | 1.0 | 6.1% | -8.9% | -1.9%
CC(=O)Nc1ccc(OC(=O)N2CCN(/[N+]([O-])=N/Oc3ccc([N+](=O)[O-])cc3[N+](=O)[O-])CC2)cc1 | . | . | . | -45.1%
COc1cccc(-n2nc(C(=O)N3CCC4(CC3)OCCO4)c3ccccc3c2=O)c1 | -2.7 | 0.1% | -19.2% | -19.7%
CC(C)CCn1c(N)c(C(=O)NCc2cccs2)c2nc3ccccc3nc21 | -2.0 | -0.9% | 6.51µM* | -56.0%
CC(Cc1ccccc1)/[N+]([O-])=C\c1ccc(C(F)(F)F)cc1 (stereo not given) | 0.8 | 0.5% | ? | 10µM*
C=CCS(=O)(=O)N1CCC(CCOc2ccccc2)(C(=O)OCC)CC1 | -3.2 | 0.3% | ? | -5.1%
O=c1[nH]c2ccccc2n1C1CCN(C(CCc2ccccc2)c2nnnn2C2CCCCC2)CC1 (stereo not given) | -0.6 | -0.2% | . | -71.7%
COc1cccc(NC(=O)c2cccn(Cc3ccccc3C)c2=O)c1 | . | -1.2% | . | -0.9%
CCC(=Nc1ccc(OC)cc1OC)c1c(O)n(C2CCCCC2)c(=O)[nH]c1=O | -1.8 | 0.2% | 18.4µM* | -79.7%
CCN(CC)c1ccc(N=Cc2c(O)n(CCc3ccc(OC)c(OC)c3)c(=O)[nH]c2=O)cc1 | 2.3 | 0.5% | 2.59µM* | -67.6%
Nc1c(C(=O)NCC2CCCO2)c2nc3ccccc3nc2n1Cc1ccco1 (stereo not given) | 0.2 | 0.4% | 23.1µM* | -35.9%
Cc1c2cnn(CC(=O)N3CCC4(CC3)OCCO4)c(=O)c2c(C)n1Cc1ccccc1 | 1.0 | -0.1% | -9.0% | 1.8%
COc1ccc(-n2c(/C=C/c3ccc(O)c(O)c3)nc3ccccc3c2=O)cc1 | 15.3 | 0.7% | 18.3µM* | -72.5%
Cc1ccc(Cl)cc1NC(=O)N(Cc1ccc2c(c1)OCO2)C1CCN(Cc2ccccc2)CC1 | . | 7.8% | . | .
Cc1nnc(NC(=O)c2cccn(Cc3ccccc3F)c2=O)s1 | . | -0.3% | . | 12.2%
NC(=O)c1ccc(N=Cc2c(O)n(Cc3ccco3)c(=O)[nH]c2=O)cc1 | 1.5 | -1.4% | 13.2% | -6.6%
COc1cccc(C2=NOC(C(=O)N3CCC4(CC3)OCCO4)C2)c1 (stereo not given) | -1.5 | 3.1% | ? | ?
COCCNC(=O)c1c(NC(=O)c2ccc(Br)o2)n(Cc2ccccc2)c2nc3ccccc3nc12 | 1.8 | -0.4% | ? | -9.3%
COCCCNC(=O)c1c(NC(=O)c2ccco2)n(Cc2ccccc2)c2nc3ccccc3nc12 | -0.5 | 15.8µM* | -10.0% | -64.0%
COc1ccc(-c2nnc3sc(C4CCCCC4)nn23)cc1OC | -3.5 | 0.5% | 18.4µM* | -0.4%
COc1ccc(-[n+]2c(-c3ccccc3)cc(-c3ccc(C)cc3)cc2-c2ccccc2)cc1 | -0.5 | 0.2% | 3.66µM* | -83.5%
COc1ccc(-n2c(/C=C/c3cccc(F)c3)nc3ccccc3c2=O)cc1Cl | . | 3.8% | . | .
CCOC(=O)[C@]12Cc3cc(Cl)ccc3[C@H]1N(C1CCCCC1)C(=O)c1cc(OC)ccc12 | -1.2 | -3.1% | . | -73.2%
O=C(COc1cc(Cl)ccc1Cl)Nc1ccc(Cl)cc1C(=O)c1ccccc1 | . | -0.2% | . | .
SMILES | IL-2 act | Nrf2 activator | ELG1 repair inh | BRCA1 expr act
O=C(Cn1ncc2c3ccccc3n(Cc3ccc(F)cc3)c2c1=O)N1CCC2(CC1)OCCO2 | -0.8 | 2.8% | 20.6µM* | -17.4%
Cc1nc2c(=O)n(C)c(=O)nc-2n(C)n1 | -7.4 | -2.8% | 1.84µM* | -97.3%
COc1ccc(COC(=O)CCNC(=O)c2ccc(Cl)cc2)cc1 | -0.9 | 0.2% | ? | 2.9%
Nc1c(C(=O)NC2CCCC2)c2nc3ccccc3nc2n1CC1CCCO1 (stereo not given) | 1.4 | 7.0% | 14.6µM* | -62.8%
COc1ccc(C2SCC(=O)Nc3c2c(=O)[nH]n3C2CCCCCC2)cc1OC (stereo not given) | -3.0 | -0.5% | ? | 2.6%
CCSc1nnc(NC(=O)c2cccn(Cc3ccccc3Cl)c2=O)s1 | . | -0.2% | . | 16.3%
C[C@]12CCC(OC(=O)CCC(=O)O)CC1=CCC1C2CC[C@]2(C)C(=O)CCC12 (stereo not given in full) | 0.2 | -0.2% | 3.4% | 0.3%
CC(C)OP(=O)(Oc1ccc(C(O)C(Cl)(Cl)Cl)cc1)OC(C)C (stereo not given) | 0.9 | 0.1% | 18.3µM* | -23.4%
COc1cc([N+](=O)[O-])c2ncccc2c1[N+](=O)[O-] | -0.2 | -1.1% | . | -66.8%
COc1cc(/C=C/c2nc3ccccc3c(=O)n2-c2ccc(O)cc2)ccc1O | 4.8 | 31.6% | 16.4µM* | -53.2%
COC1CC2C=C(C)C=CC=CC(=O)NC(c3ccccc3)CC=CCCC(O)CC(=O)C2=C1O (stereo not given) | -0.6 | -3.1% | . | -68.8%
O=c1c2ccccc2[nH]c(=S)n1-c1ccc2c(c1)OCCO2 | 0.1 | 6.2% | ? | 10µM*
Cn1nc(-c2ccccc2)nc2c(=O)n(C)c(=O)nc1-2 | . | . | . | -78.4%
Fc1ccccc1CSc1ncnc2c1ncn2C1CCCO1 (stereo not given) | -0.4 | 1.2% | . | 3.55µM*
Nc1nnc(Sc2ncccc2[N+](=O)[O-])s1 | 0.0 | ? | -14.7% | 1.7%
CCCNC(=O)c1c(N)n(Cc2ccco2)c2nc3ccccc3nc12 | 0.8 | 9.0% | 23.1µM* | -27.6%
C[C@H](CO)N1C[C@H](C)[C@@H](CN(C)Cc2ccccc2)Oc2c(NC(=O)c3ccncc3)cccc2C1=O | -0.6 | 2.5% | ? | -8.5%
O=C(C1CC(c2ccc(F)cc2)=NO1)N1CCC2(CC1)OCCO2 (stereo not given) | -2.4 | 0.2% | ? | 7.94µM*
C[C@@]12CC[C@@H](c3cc4c(cc3C1)OCO4)N2c1ccccc1 | 0.8 | . | . | .
O=C(CCCCCCCCCCC(=O)NCc1cccnc1)NCc1cccnc1 | 1.7 | 0.2% | 3.66µM* | -4.1%
CCC(=NCc1ccco1)c1c(O)n(C2CCCCC2)c(=O)[nH]c1=O | -1.9 | 0.6% | ? | -29.2%
COc1ccc(-n2nc(C(=O)NCC(=O)N3CCC4(CC3)OCCO4)c3ccccc3c2=O)cc1OC | 0.3 | 2.2% | ? | 10µM*
